Assay outcomes deposited in PubChem BioAssay by National Center for Advancing Translational Sciences (NCATS).
An excerpt weighted towards active compounds, which were near 1.4% of everything screened.
TrxR1 substrate = substrates of rat thioredoxin reductase 1. O89049. Potency, µM (highest dose often 114 µM), for the others: top-dose activity change, negative = substrate turnover. 390,000 tested, 0.01% active. AID 588456. purified TrxR1 substrate turnover, NADPH consumption readout; further: potency means the concentration at half of the fitted maximal effect; nearly all actives have a fitted effect of over 50% in size
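Rat TrxR1, dispensed at 90 nM, was prereduced with 400 uM NADPH (final) for 5 min at ~22 deg C, then incubated with compound 15 min before 400 uM selenite. A first-read NADPH fluorescence drop versus no-compound background flagged substrates.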
mIDH1 inhibitor = blocks human mutant IDH1 R132H enzyme; O75874; IDH1-R132H enzyme, NADPH consumption, diaphorase/resazurin fluorescence; Potency, µM (highest dose often 76.6 µM), for the others: at the highest dose activity change, negative = inhibition, usual class: inhibitors; 390,000 tested, 0.093% active; further: potency means the concentration at half of the fitted maximal effect; nearly all actives have a fitted effect of over 65% in size
Target sequence (O75874 whole entry R132H, stated change not applied): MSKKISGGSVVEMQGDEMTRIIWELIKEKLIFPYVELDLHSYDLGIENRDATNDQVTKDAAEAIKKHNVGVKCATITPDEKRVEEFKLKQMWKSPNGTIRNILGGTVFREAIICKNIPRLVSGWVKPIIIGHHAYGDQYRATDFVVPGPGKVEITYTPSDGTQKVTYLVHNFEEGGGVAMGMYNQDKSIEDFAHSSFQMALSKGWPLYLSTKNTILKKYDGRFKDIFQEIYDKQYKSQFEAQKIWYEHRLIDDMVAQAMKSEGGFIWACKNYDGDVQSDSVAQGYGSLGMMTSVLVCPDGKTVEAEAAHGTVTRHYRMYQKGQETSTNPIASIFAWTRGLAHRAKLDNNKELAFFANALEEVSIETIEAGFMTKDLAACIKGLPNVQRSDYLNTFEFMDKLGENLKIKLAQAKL
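IDH1-R132H (0.5 ug/mL dispensed) in pH 7.5 Tris buffer was preincubated 30 min with compound, then given a substrate mix of 0.016 mM NADPH and 2 mM alpha-KG for 80 min at room temperature; remaining NADPH was read by diaphorase/resazurin fluorescence.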
LDHA block = LDHA (human) enzyme inhibition. P00338. purified LDHA, NADH/diaphorase-resazurin fluorescence; active compounds read low. activity change, % (values are at about 110 or 230 µM). 480,000 tested, 0.15% active. AID 1347041; in the data active means activity change below about -30%; inconclusive means mostly about -25% to -30%;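 further: plate controls were DMSO wells for no effect and wells without enzyme for full effect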
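Human LDH5 at 2 nM final in Tris HCl pH 7.4 with 0.06 mM NADH and 0.2 mM pyruvate, reacted 5 minutes at room temperature. Remaining NADH coupled via diaphorase/resazurin; resorufin fluorescence read at 0 and 20 minutes, normalized to enzyme-free and DMSO wells.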
PKM2 act = activators of human pyruvate kinase M2 | 260,000 tested, 0.34% active | P14618 | Potency, µM (highest dose often 57.5 µM), for the others: at the top dose activation, hits mostly activators | AID 1631 | purified PKM2, Kinase-Glo ATP luminescence, activation; response scale: 0% is enzyme alone, no compound; further: potency means the concentration at half of the fitted maximal effect; nearly all actives have a fitted effect of over 55% in size
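Purified hPK-M2 (>95%) run at intermediate activity with 0.1 mM ADP and 0.5 mM PEP in 50 mM imidazole pH 7.2, KCl, MgCl2; 1 h room temperature. ATP formed read by Kinase-Glo luminescence; normalized to uninhibited and no-enzyme controls.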
GLS inhibitor = blocks human kidney-isoform glutaminase activity. O94925. GLS enzymatic activity, qHTS titration. Potency, µM (series often up to 45.5 µM), for the others: at the highest dose activity change, negative = inhibition, most hits filed as inhibitors. 410,000 tested, 0.21% active. AID 624170; further: potency means the concentration at half of the fitted maximal effect
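Two-point fluorescence kinetic (t0, 30 min RT) for hKGA; glutamate detected via glutamate oxidase–HRP–Amplex Red. Substrate: 1 mM L-glutamine solution; buffer 45 mM KH2PO4, pH 8.2.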
rTrxR1 inhibitor = rat TrxR1 inhibition; recombinant rTrxR1, NADPH fluorescence consumption, selenite substrate; Potency, µM (titrated, usually from 114 µM), inactives show at the highest dose activity change, negative = inhibition, most hits filed as inhibitors; 390,000 tested, 1% active; further: potency means the concentration at half of the fitted maximal effect; nearly all actives have a fitted effect of over 65% in size
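Rat TrxR1 (90 nM in the dispensed reagent) was pre-reduced with 400 uM NADPH for 5 min at room temperature, then incubated with compound for 15 min. After 400 uM selenite was added, NADPH fluorescence (Ex 340/Em 450 nm) was followed for 8 min.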
* marks the source's active call; other numbers are inactive results; ? = inconclusive; · = no result given; ! = a repeat was not active; [ ] = dose if it differs, or a comment. Unless noted, the call rests on the fitted dose curve; in most records, active means well fitted curve in the direction sought with a large enough effect; inconclusive means small, poorly fitted or top-dose-only effect, or another doubt; inactive means no such curve, though single readings can be large; an effect the other way counts as inactive or inconclusive. Unless noted, on the % scale 0 is the no-effect control and ±100 the full control effect.

SMILES	TrxR1 substrate	mIDH1 inhibitor	LDHA block	PKM2 act	GLS inhibitor	rTrxR1 inhibitor
COc1ccc(-c2nc3ccc(NC(C)=O)cc3c(=O)n2Cc2cccc(Cl)c2)cc1COc1ccc(NC(C)=O)cc1	0%	·	25	·	·	14µM*
Cc1cc2nc(C(=O)Nc3ccc(Br)cc3)c(N3CCOCC3)nc2cc1C	·	·	1	·	·	·
Cc1ccc(/C=C2/Sc3ccc(C(=O)N4CCN(c5ccccn5)CC4)cc3NC2=O)cc1	-1%	7%	1	-3%	-8%	9%
CCS(=O)(=O)NCc1ccnc(N2CCN(c3ccc(F)cc3)CC2)c1	·	·	0	·	·	·
N#CC(C#N)=C1C=CC=CN1/C(=C\c1ccco1)C(=O)c1ccc(-c2ccccc2)cc1	2%	-3%	-3	13%	-7%	7.1µM*
O=C1C=CC(=Nc2cccc3c2C(=O)c2ccccc2-3)O1	-5%[57.1 µM]	7%	3	·	1%	4%[2.29 µM]
O=C(O)c1ccc(-n2cccc2/C=C2/SC(=O)N(CC(=O)N3CCCC3)C2=O)cc1	-3%	-2%	-3	7%	16µM*	8%
O=C(CSc1nc2c(cnn2-c2ccc(F)cc2)c(=O)[nH]1)Nc1ccc(Br)cc1	14%[2.29 µM]	19%	-5	·	7.9µM*	21%
COc1ccc2[nH]c(C)c(C(=O)CN3CCCCC3C)c2c1 (stereo not given)	·	·	-1	·	·	·
COC(=O)c1ccc(NC(=O)c2nc(S(=O)(=O)Cc3ccccc3F)ncc2Cl)cc1	-1%	·	-5	·	·	8.9µM*
C/C=C1\COC(C(=O)NCc2ccccc2)(C(F)(F)F)C=C1C=C(C)C (stereo not given)	0%	12%	6	·	0%	3.2µM*
Cc1ccc(-c2cc(-c3ccc4c(c3)OCO4)c(C#N)c(N)n2)o1	29%	0%	-2	10µM*	4%	-23%
COc1ccc(NC(=O)Cn2ccn(-c3ccc(OC)cc3)c2=O)cc1	·	·	-10	·	·	·
COC(=O)/C(=C/c1c[nH]c2ccccc12)NC(C)=O	1%[57.1 µM]	8%	-7	8%	22%	9%[57.1 µM]
O=Cc1cccn1Cc1ccccn1	·	·	2	·	·	·
COC1/C=C\OC2(C)Oc3c(C)c(O)c4c(c3C2=O)C2(C=C(NC(=O)/C(C)=C\C=C/C(C)C(O)C(C)C(O)C(C)C(OC(C)=O)C1C)C4=O)OCC(=O)O2 (stereo not given)	·	·	106	·	·	·
CC1=C(C)C(=O)C(CCCCC#CCCCC#CCO)=C(C)C1=O	5%[57.1 µM]	21%	15	9%	0%	30µM*
CCC(C)(C)NC(=O)c1ccccc1OCc1ccc(Cl)cc1	·	·	8	·	·	·
CC(=O)Nc1ccc(C2=NNC(=Nc3cccc(S(=O)(=O)N(C)C)c3)SC2)cc1	-4%	41µM*	3	28%	19%	0%
COc1cccc(N2C(=O)CN(C3CCCCC3)[C@H]3CS(=O)(=O)C[C@H]32)c1	·	·	1	·	·	·
CCOC(=O)c1c(-c2ccccc2)csc1NC(=O)CSc1ccccc1	-2%	2%	1	-17%	1%	-1%
CCCN(C(=O)c1cc2c(s1)CCC2)c1c(N)n(Cc2ccccc2)c(=O)[nH]c1=O	9%[57.1 µM]	-17%	2	22µM*	1%	31%[57.1 µM]
COCCN(C(=O)C1CCN(C(=O)c2ccccc2C)CC1)c1c(N)n(CC(C)C)c(=O)[nH]c1=O	-7%	0%	-47*	·	11%	-6%
Cn1ccnc1C(NC(=O)Cc1ccc(-c2ccccc2)cc1)c1ccc(Cl)cc1 (stereo not given)	·	·	5	·	·	·
CC(C)CSc1nnc(-c2c[nH]c3ccccc23)n1C1CC1	·	·	-1	·	·	·
SMILES	TrxR1 substrate	mIDH1 inhibitor	LDHA block	PKM2 act	GLS inhibitor	rTrxR1 inhibitor
CS(=O)(=O)c1ncc(Cl)c(C(=O)N(Cc2ccc(Cl)cc2)Cc2ccco2)n1	12%	0%	5	·	4%	0.71µM*
CC(C)(C)NC(=O)NC(=O)CSc1nnc(-c2ccccc2)c(-c2ccccc2)n1	·	·	-15	·	·	·
CC1(C)CC(=O)C2=C(C1)N(c1ccccc1)C(N)=C(C#N)C2c1cccnc1 (stereo not given)	2%	-4%	-1	0%	55%	79µM*
CCOC(=O)CSC1=NC(=O)CS1	0%	-2%	-10	0%	17%	14µM*
Nc1cccnc1Sc1cccc(Cl)c1	19%	11%	28	13%	1%	10µM*
COc1cc(OC)c(NC(=O)c2noc3c2CSc2ccccc2-3)cc1Cl	-6%	8%	-2	·	-11%	7.1µM*
CCOC(=O)c1[nH]c(C)c(C(=O)OCc2ccc(C(N)=O)cc2)c1C	·	·	4	·	·	·
N#CCOc1nc(N2CCOCC2)nc(N2CCOCC2)n1	7%	5%	-31*!	10%	-9%	24%
CC(OC(=O)c1ccc(CCNS(C)(=O)=O)cc1)C(=O)N1CCOCC1 (stereo not given)	·	·	3	·	·	·
Cc1cnc(NC(=O)CCc2c(C)[nH]c(=O)[nH]c2=O)s1	·	·	-1	·	·	·
CN(C)/C=C(\C(=O)c1ccccc1)c1nnnn1-c1ccccc1	9%[57.1 µM]	-3%	-6	4%	3%	7%[57.1 µM]
O=S(=O)(c1ccc(N=C2NN=C(c3cc(F)ccc3F)CS2)cc1)N1CCOCC1	-1%[57.1 µM]	26µM*	0	13%	1%	11%[57.1 µM]
Cc1cc(C)c2nc(Nc3nc(C(C)C)cc(=O)[nH]3)nc(C)c2c1	·	·	-32*	·	·	·
COC(=O)CCC/C=C1/SCC(NC(=O)c2ccccc2)C1=O (stereo not given)	4%	9%	0	?	23%	25µM*
O=S(=O)(c1cccc(Cl)c1Cl)N1CCN(c2nnnn2-c2ccccc2)CC1	·	·	6	·	·	·
Cc1ccc(-c2csc3nc(C)n(-n4c(C)ccc4C)c(=O)c23)o1	-3%	7%	-3	14µM*	-18%	18µM*
Oc1c(C(c2cccs2)N2CCN(c3ccccc3)CC2)ccc2cccnc12 (stereo not given)	·	·	·	20%	·	·
CC(C)(C)C(=O)NCCCNC(=O)C(C)(C)C	·	·	-5	·	·	·
CNC(=O)NC(=O)CN(C)C(C)C1CC1 (stereo not given)	·	·	-8	·	·	·
CC(OC(=O)Cc1n[nH]c(=O)c2ccccc12)C(=O)c1ccc2c(c1)CCC2 (stereo not given)	·	·	1	·	·	·
O=[N+]([O-])c1ccc(O/N=[N+](\[O-])N2CCN(c3ccccc3)CC2)c([N+](=O)[O-])c1	-7%	·	6	·	·	32µM*
Cc1cccc(-c2nc3n(CC(=O)N4CCCCCC4)c(C)cc(=O)n3n2)c1	·	·	-31*	·	·	·
O=C(CCC(=O)c1ccc(Oc2ccccc2)cc1)Nc1cccc(Cl)c1Cl	3%	-1%	-6	1%	2%	24%
S=C(NCCCc1cnc[nH]1)NCCCN(Cc1ccc(Cl)cc1)c1ccc(-c2ccccc2)cn1	-3%	·	0	·	·	89µM*
